An excerpt weighted towards active compounds, which were near 8.8% of everything screened.
HPGD block – HPGD (human) dehydrogenase inhibition. P15428. purified HPGD, NADH fluorescence kinetic, PGE2 substrate. Potency, µM, inactives show top-dose activity change, negative = inhibition, actives largely listed as inhibitors. actives 4.3% (n = 150,000). AID 894; further: on the % scale 0 is the no-effect control and ±100 the full control effect
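20 nM HPGD preincubated 15 min at room temperature with compound in 50 mM Tris-HCl pH 8, 0.01% Tween 20. Started with 1 mM NAD+ and 30 uM prostaglandin E2; NADH fluorescence (360/450 nm) read 5 times over 30-s intervals, last minus first.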
HTT cytoprotect – cytoprotection in Huntington HTT-Q103 PC12 cell model; PC12 HTT-Q103 induced, cytoprotection, ATP luminescence, 40 h; Potency, µM (doses to about 56.4 µM), for the others: cytoprotection (ATP increase), most hits filed as activators; actives 0.14% (n = 230,000); active means well fitted curve in the direction sought with a large enough effect; inconclusive means small, poorly fitted or top-dose-only effect, or another doubt; inactive means no such curve, though single readings can be large; an effect the other way counts as inactive or inconclusive; further: % of control where 0% means no effect; nearly all actives have a fitted effect of over 45% in size
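PC12 cells stably carrying ecdysone-inducible Htt exon 1 (Q103)–GFP were induced with 100 nM tebufenozide (final) alongside library compounds in a dose series. Cytoprotection was scored as retained ATP by ATPlite luminescence.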
LMNA splice mod – modulators of lamin A splicing. HeLa LMNA splicing GFP/RFP minigene ratio, 48 h. Potency, µM (titrated, usually from 46.1 µM), without a hit: at the highest dose ratio change, negative = inhibition, actives largely listed as inhibitors. actives 0.01% (n = 200,000); active means well fitted inhibition curve with a large enough effect in the signal ratio, with a control signal flat, not every such curve was filed as active; inconclusive means small, poorly fitted or top-dose-only effect, or effect the other way, or a change in a side signal; the % refers to the signal ratio; further: on the % scale 0 is the no-effect control and ±100 the full control effect
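Read-out is the ratio of GFP to DsRed2 object intensity, acquired by 488 nm laser-scanning cytometry on HeLa lamin A-EGFP minigene reporter cells. Compound incubation 48 hrs at 37 °C in Opti-MEM with 2% FBS; DMSO 0.5% final.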
ALDH1A1 block – inhibitors of human aldehyde dehydrogenase 1A1 | Purified ALDH1A1, NADH fluorescence, propionaldehyde substrate | P00352 | actives 7.3% (n = 220,000) | Potency, µM (series often up to 75.3 µM), for inactives: top-dose activity, negative = inhibition, hits mostly inhibitors;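 further: plate controls were no enzyme wells and a reference inhibitor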
Target sequence (P00352 whole entry, looked up): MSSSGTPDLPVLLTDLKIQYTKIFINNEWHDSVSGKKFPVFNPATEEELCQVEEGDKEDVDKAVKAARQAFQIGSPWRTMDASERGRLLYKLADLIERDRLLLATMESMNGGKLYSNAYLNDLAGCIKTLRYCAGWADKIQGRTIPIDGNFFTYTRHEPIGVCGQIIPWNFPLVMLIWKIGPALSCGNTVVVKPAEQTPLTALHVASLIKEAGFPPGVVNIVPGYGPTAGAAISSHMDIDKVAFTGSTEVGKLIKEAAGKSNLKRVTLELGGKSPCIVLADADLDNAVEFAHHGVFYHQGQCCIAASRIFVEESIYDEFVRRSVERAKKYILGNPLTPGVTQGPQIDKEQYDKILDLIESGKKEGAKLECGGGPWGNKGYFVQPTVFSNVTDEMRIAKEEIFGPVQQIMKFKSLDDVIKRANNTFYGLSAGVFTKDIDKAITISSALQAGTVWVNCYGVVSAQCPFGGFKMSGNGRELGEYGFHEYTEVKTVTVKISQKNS
HttQ103 aggreg – mutant huntingtin aggregation inhibition; PC12 HttQ103-GFP aggregates, Acumen cytometry, 40 h; Potency, µM (highest dose often 46.1 µM), without a hit: at the highest dose activity change, negative = inhibition, usual class: inhibitors; actives 1.1% (n = 220,000); AID 1688; active means well fitted curve in the direction sought with a large enough effect; inconclusive means small, poorly fitted or top-dose-only effect, or another doubt; inactive means no such curve, though single readings can be large; an effect the other way counts as inactive or inconclusive; further: on the % scale 0 is the no-effect control and ±100 the full control effect; nearly all actives have a fitted effect of over 60% in size
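Multiplexed with ATP-based cell death, this channel scores GFP aggregates in PC12 cells expressing inducible HTTex1-Q103-GFP. Induction used 100 nM tebufenozide; compounds were tested in concentration series.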
Starred values were filed as active, the others as inactive; ? = inconclusive; . = no result given; ! = repeats disagree; [ ] = another dose, or the depositor's remark. Unless noted, the call rests on the fitted dose curve; in most records, active means well fitted inhibition curve with a large enough effect (not every such curve was filed as active); inconclusive means small, poorly fitted or top-dose-only effect, or another doubt; inactive means no such curve, though single readings can be large or run the other way. Potency means the concentration at half of the fitted maximal effect.

SMILES | HPGD block | HTT cytoprotect | LMNA splice mod | ALDH1A1 block | HttQ103 aggreg
CCCc1cnc2c(c1SCc1ccc(C(F)(F)F)cc1)c(=O)n(C)c(=O)n2C | . | . | -0.5%[46 µM] | . | .
CC(=O)SC(C)CC(=O)NCc1ccccc1 (configuration not stated) | 28.2µM* | 13.6% | 13.5% | 0.9% | -0.2%
O=Cc1cn(-c2ccccc2)nc1-c1ccc2c(c1)OCCO2 | -12.8% | -23.2%[10 µM] | ? | 17.8µM* | -17.2%
O=C(O)c1ccc(CSc2nnc(COc3ccc(Cl)cc3Cl)o2)cc1 | 5.01µM* | -23.8% | 11.5% | ? | -9.0%
COCCn1c(C)cc(C(=O)COC(=O)c2ccc3c(c2)NC(=O)CS3)c1C | -24.4% | -11.0%[10 µM] | -0.5% | -2.0% | ?
O=C(O)C12CC3CC(C1)CC(n1ncc(NCc4ccccc4)c(Cl)c1=O)(C3)C2 | . | ? | ? | ? | -15.0%
COc1ccc(Br)c(C(=O)N2CCN(S(=O)(=O)c3cccs3)CC2)c1 | . | -7.5%[10 µM] | . | . | -5.3%[9.22 µM]
Nc1nc(SCC(=O)NCc2ccc3c(c2)OCO3)n[nH]1 | . | 19.9% | -8.8%[46 µM] | 2.2% | 6.9%
COc1ccc(Cn2c(SCc3cc(C)ccc3C)nc3cc(OC)c(OC)cc3c2=N)cc1 | ? | -74.3%[10 µM] | ? | ? | 3.16µM*
CC/C=C\C/C=C\C/C=C\C/C=C\C/C=C\C/C=C\CCC(=O)O | -7.2% | 10.9% | . | 22.4µM* | 29.4%
CC(=O)/C(=C\c1ccccc1)CC(=O)O | -9.3% | . | -2.1% | 3.6% | .
CCOC(=O)c1c(-c2ccccc2)csc1NC(=O)C1CCCO1 (configuration not stated) | ? | -31.5% | 15.8% | ? | -15.6%
O=C(Nc1ccc(OC(F)F)c(Cl)c1)c1cccc(OC(F)F)c1 | -23.8% | -90.2% | 13.4% | 0.7% | 3.98µM*
O=C(CSc1ncccn1)N1CCN(Cc2ccccc2)CC1 | -3.9% | 13.5%[1.9 µM] | 1.4% | 28.2µM* | -9.7%
CCOCCn1c(SCc2ccccc2)nc2c1c(=O)[nH]c(=O)n2C | . | -2.9%[10 µM] | . | . | 3.1%[9.22 µM]
CC1(C)CC(=O)C2=C(C1)OC(N)=C(C#N)C2c1ccc[nH]1 (configuration not stated) | . | 1.0%[10 µM] | . | -9.5% | -15.8%[9.22 µM]
O=C(NCc1ccc2c(c1)CCN2C(=O)c1ccc(Cl)cc1)c1cccc(F)c1 | . | . | -12.5%[46 µM] | . | .
Cc1ccc2c(c1)C(=O)C1(O)CCN(c3ccccc3)C1=N2 (configuration not stated) | -5.4% | -98.5% | . | -4.7% | .
Cn1c(SCC(=O)N2CCCC2)nnc1-c1cnccn1 | . | . | . | -3.1% | .
Oc1cc2c(cc1O)[C@@H](c1ccccc1)CNCC2 | 20µM* | . | 10.8% | 3.2% | -15.8%
CC1(C)CC(=O)C(CC2=C(O)CC(C)(C)CC2=O)=C(O)C1 | -11.6% | -5.9%[1.9 µM] | -1.0% | 8.91µM* | -1.2%
O=C(c1cccc2ccccc12)N1CCN(c2ccc([N+](=O)[O-])c(N3CCOCC3)c2)CC1 | -18.9% | 1.6%[10 µM] | -14.2% | 10µM* | 1.2%
O=C(CSc1nnc(-c2ccc(Cl)cc2)o1)Nc1ccc(F)cc1 | . | . | 17.1%[46 µM] | . | .
Nc1c(S(=O)(=O)O)cc(Nc2ccc(Nc3nc(Cl)nc(Nc4ccc(S(=O)(=O)O)cc4)n3)c(S(=O)(=O)O)c2)c2c1C(=O)c1ccccc1C2=O | 15.8µM* | -14.1%[1.9 µM] | ? | -9.9% | .
O=C(Cn1c(=O)n(Cc2ccco2)c(=O)c2cc(Cl)ccc21)NCC1CCCO1 (configuration not stated) | 0.8% | 2.7% | -7.8% | 25.1µM* | -13.3%
COc1ccccc1N1CCN(CC(=O)Nc2ccc3c(c2)OCCO3)CC1 | . | 6.0% | . | 22.4µM* | -11.0%
C[C@H](O)CO[C@H]1[C@H]2O[C@H]3[C@H](O)[C@@H](O)[C@@H](O[C@H]4[C@H](O)[C@@H](O)[C@@H](O[C@H]5[C@H](O)[C@@H](O)[C@@H](O[C@H]6[C@H](O)[C@@H](OC[C@H](C)O)[C@@H](O[C@H]7[C@H](O)[C@@H](OC[C@H](C)O)[C@@H](O[C@H]8[C@H](O)[C@@H](O)[C@@H](O[C@@H]([C@@H]1O)[C@@H](CO)O2)O[C@@H]8CO)O[C@@H]7CO)O[C@@H]6CO)O[C@@H]5CO)O[C@@H]4CO)O[C@@H]3CO | -6.9% | ? | . | -2.1% | .
COc1ccc(CC(=O)N(C)C2CCCCC2)cc1S(=O)(=O)N1CCOCC1 | . | . | . | -0.8% | 18.9%
COc1ccc(N2C(=O)CC(N3CCN(c4ccccc4F)CC3)C2=O)cc1 (configuration not stated) | -3.6% | -1.7% | 7.2% | ? | 1.6%
CCOC(=O)c1c(-c2ccccc2)csc1NC(=O)CSc1nnnn1C | 31.6µM* | -64.9% | ? | -13.3% | ?
